Source: PubChem BioAssay (NCATS)
Records with an inconclusive call do not appear. Active and inactive are the calls of the source. The call rests on the fitted dose curve; in most records, active means well fitted curve in the direction sought with a large enough effect; inconclusive means small, poorly fitted or top-dose-only effect, or another doubt; inactive means no such curve, though single readings can be large; an effect the other way counts as inactive or inconclusive.

Experiments:
[1] = target: Calcium and integrin-binding protein 1 (Homo sapiens) (UniProt Q99828); test: Primary qHTS for Identification of Calcium Integrin Binding Protein 1 (CIB1) Competitor (AID 1508620); conditions: CIB1-GST / FITC-alphaIIb peptide fluorescence polarization; series mostly up to 57.7 µM;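 further: GST tagged CIB1 binding a fluorescein labelled alphaIIb integrin peptide tracer; top concentration of the series differs between compounds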
Procedure, shortened: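 Fluorescence polarization competition: CIB1-GST (1 uM final) preincubated with compound 15 min at room temperature, then FITC-labeled alphaIIb peptide (100 nM final) added for another 15 min. Polarization read at Ex 480/Em 540.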

[2] = Primary qHTS for inhibitors of nuclear receptor binding SET domain protein 2 (NSD2) in an isogenic RCH-ACV NSD2 p.E1099K mutant (9B) (AID 1645876); conditions: RCH-ACV NSD2 E1099K (9B) viability, CellTiter-Glo, 72 h; series mostly up to 44.9 µM; further: nearly all actives have a fitted effect of over 70% in size
[3] = Primary qHTS for inhibitors of nuclear receptor binding SET domain protein 2 (NSD2) in an RCH-ACV wild type WT cells (2C) (AID 1645877); conditions: RCH-ACV (leukaemia line) NSD2 WT (2C) viability, CellTiter-Glo, 72 h; series mostly up to 44.9 µM; further: nearly all actives have a fitted effect of over 70% in size
On the % scale 0 is the no-effect control and ±100 the full control effect.

Chain of Calcium and integrin-binding protein 1 (Homo sapiens) (Q99828 whole entry, looked up): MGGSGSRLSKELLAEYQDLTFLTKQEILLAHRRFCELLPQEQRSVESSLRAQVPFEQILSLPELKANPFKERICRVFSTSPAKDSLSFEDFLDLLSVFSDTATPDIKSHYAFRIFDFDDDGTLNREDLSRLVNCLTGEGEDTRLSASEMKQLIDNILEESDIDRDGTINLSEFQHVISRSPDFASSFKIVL

CC1(C)CC[C@]2(C(=O)O[C@@H]3O[C@H](CO)[C@@H](O)[C@H](O)[C@H]3O)CC[C@]3(C)C(=CCC4[C@@]5(C)CC[C@H](O[C@@H]6O[C@H](C(=O)O)[C@@H](O[C@@H]7O[C@H](CO)[C@@H](O)[C@H](O)[C@H]7O)[C@H](O)[C@H]6O[C@@H]6O[C@H](CO)[C@@H](O)[C@H](O)[C@H]6O)C(C)(C)C5CC[C@]43C)C2C1 (stereo not given in full)
inactive: Potency [1] | activity change, negative = viability loss [2] 4.56% [at 9.23 µM] | activity change, negative = cell killing [3] 4.58% [at 9.23 µM]

CC(=O)c1ccc(O[C@@H]2OC[C@@H](O)[C@H](O)[C@H]2O[C@]2(CO)O[C@H](CO)[C@@H](O)[C@@H]2O)c(O)c1
inactive: Potency [1] | Potency [2] | Potency [3]

C=C[C@H]1[C@H](O[C@@H]2O[C@H](CO)[C@@H](O)[C@H](O)[C@H]2O)OC=C2C(=O)N3Cc4c([nH]c5ccccc5c4=O)[C@@H]3C[C@H]21
inactive: Potency [1] | Potency [2] | Potency [3]

COc1ccc2c(c1)N1C(=O)C[C@@]34C=CC[N@+]5([O-])CC[C@H]2[C@H](CC3)[C@@]145
inactive: Potency [1] | Potency [2] | Potency [3]

CCC(C)/C=C(C)/C=C/C1=CC2=C(Cl)C(=O)C(C)(OC(C)=O)C(=O)C2=CN1C(CC(=O)O)C(=O)O (stereo not given)
inactive: Potency [1] | Potency [2] | Potency [3]

C[C@]1(OC(=O)/C=C\c2ccc(O)cc2)C[C@@H](O)[C@]2(O)C=CO[C@@H](O[C@@H]3O[C@H](CO)[C@@H](O)[C@H](O)[C@H]3O)C12 (stereo not given in full)
inactive: Potency [1] | Potency [2] | Potency [3]

CC1=CC23[C@H](C=C(C(=O)O)[C@@H]2COC(=O)[C@]3(O)CO)[C@@H]1C (stereo not given in full)
inactive: Potency [1] | Potency [2] | Potency [3]

COc1cc(O)cc(C)c1C(=O)O[C@H]1[C@@H](O)[C@@H](n2ccc(=O)[nH]c2=O)O[C@@H]1CO
inactive: Potency [1] | Potency [2] | Potency [3]

C=C(C(=O)O)[C@@H]1CC[C@@]2(C)CC[C@@H](O)C(=C)C2C1 (stereo not given in full)
inactive: Potency [1] | Potency [2] | Potency [3]

COC(=O)c1c(CC=C(C)C)c(OC2OC(CO)C(O)C(O)C2O)c2ccccc2c1OC1OC(CO)C(O)C(O)C1O (stereo not given)
inactive: Potency [1] | Potency [2] | Potency [3]

CC(=O)O[C@@H](C[C@@H]1C=C(C)C(=O)O1)[C@H](C)[C@H]1CCC2[C@@]3(C)CC[C@H](O[C@@H]4O[C@H](CO)[C@@H](O)[C@H](O)[C@H]4O[C@@H]4O[C@@H](C)[C@H](O)[C@@H](O)[C@H]4O)C(C)(C)C3CC[C@@]2(C)[C@@]12COC(=O)C2 (stereo not given in full)
inactive: Potency [1] | activity change, negative = viability loss [2] -3.49% [at 9.23 µM] | activity change, negative = cell killing [3] -8.37% [at 9.23 µM]

C=CCc1cc(OC)c(OC(C)C(O)c2ccc(O)c(OC)c2)c(OC)c1 (stereo not given)
inactive: Potency [1] | Potency [2] | Potency [3]

COC(=O)C1=COC(O[C@@H]2O[C@H](CO)[C@@H](O)[C@H](O)[C@H]2O)C2C(C)C(=O)CC12 (stereo not given in full)
inactive: Potency [1] | Potency [2] | Potency [3]

CC(=O)[C@@H]1C[C@H](C(C)(C)O[C@@H]2O[C@H](CO)[C@@H](O)[C@H](O)[C@H]2O)CC[C@@]2(CO)OC(=O)C[C@@H]12
inactive: Potency [1] | Potency [2] | Potency [3]

CC(C)c1ccc2c(c1)C(O)CC1C(C)(C(=O)O)CCCC21C (stereo not given)
inactive: Potency [1] | Potency [2] | Potency [3]

CC(C)=CCC/C(C)=C/CO[C@@H]1O[C@H](CO[C@@H]2OC[C@](O)(CO)[C@H]2O)[C@@H](O)[C@H](O)[C@H]1O
inactive: Potency [1] | Potency [2] | Potency [3]

CC(CC(C)O[C@@H]1O[C@H](CO)[C@@H](O)[C@H](O)[C@H]1O)OC(=O)/C=C/c1ccc(O)cc1 (stereo not given in full)
inactive: Potency [1] | Potency [2] | Potency [3]

CC[C@H]1OC(=O)[C@H](C)C(=O)[C@H](C)[C@@H](OC2O[C@H](C)C[C@H](N(C)C)[C@H]2O)[C@@H](C)C[C@@H](C)C(=O)/C=C/[C@]1(C)O (stereo not given in full)
inactive: Potency [1] | Potency [2] | Potency [3]

Cc1cc(CO)c(O)c(C(=O)CC2CC(=O)NC(=O)C2)c1
inactive: Potency [1] | Potency [2] | Potency [3]

C[C@@H]1O[C@@H](O[C@H]2[C@H](O[C@H]3[C@H](O[C@H]4CC[C@@]5(C)C(CC[C@]6(C)C5CC=C5[C@@H]7CC(C)(C)C[C@@H](O)[C@]7(C)CC[C@]56C)[C@@]4(C)CO)O[C@H](C(=O)O)[C@@H](O)[C@@H]3O)O[C@H](C(=O)O)[C@H](O)[C@@H]2O)[C@H](O)[C@H](O)[C@H]1O (stereo not given in full)
inactive: Potency [1] | activity change, negative = viability loss [2] 4.66% [at 9.23 µM] | activity change, negative = cell killing [3] 2.89% [at 9.23 µM]
